# Sampled rows, rich in hits. Any-hit rate of the full collection: about 1.7%.
# HDAC3 inh – human HDAC3 inhibition; actives 0.15% (n = 320,000); inhibition, % at 8.3 µM; recombinant HDAC3, fluorogenic peptide/trypsin coupled, fluorescence; O15379; in the data active = inhibition above about 26%, passing the limit was not always enough; inconclusive = no clear call, values can overlap the other calls
# Target sequence (O15379 whole entry, looked up): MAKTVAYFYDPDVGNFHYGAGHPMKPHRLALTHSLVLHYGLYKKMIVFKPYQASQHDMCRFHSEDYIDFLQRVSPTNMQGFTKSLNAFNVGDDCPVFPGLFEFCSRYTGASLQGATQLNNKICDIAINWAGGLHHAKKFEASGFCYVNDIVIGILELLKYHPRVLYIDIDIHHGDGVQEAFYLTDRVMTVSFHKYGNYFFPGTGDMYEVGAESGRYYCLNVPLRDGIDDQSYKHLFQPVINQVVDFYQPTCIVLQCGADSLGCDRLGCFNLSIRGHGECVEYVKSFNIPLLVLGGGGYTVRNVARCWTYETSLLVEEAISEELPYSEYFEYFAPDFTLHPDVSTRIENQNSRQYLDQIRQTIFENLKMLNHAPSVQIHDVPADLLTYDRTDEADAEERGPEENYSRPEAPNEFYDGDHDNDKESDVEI
# HTR2A ag – mouse HTR2A agonism via beta-arrestin recruitment | P35363 | activation, % at 7.6 µM | CHO-K1 mHTR2A beta-arrestin complementation, luminescence; percent of 30 µM serotonin response | actives 0.66% (n = 360,000);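 active = activation above a run cutoff, the mean activation of all tested compounds plus 3 SD, cut at about 14% in these data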;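 note: 0% = plate median of compound wells and 100% = 30 µM serotonin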
# Fh CTSL1 inh – cathepsin L1 inhibition, PFM18AAP counter-screen | recombinant F. hepatica cathepsin L1, Z-Leu-Arg-MCA fluorescence | inhibition, % at 5.96 µM | actives 0.49% (n = 300,000) | AID 1906;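 active = inhibition above the mean of all tested compounds plus 3 SD, set per screening campaign, cut at about 17% in these data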;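 note: 0% = plate median of test compound wells and 100% = 1 µM Z-Phe-Ala-diazomethylketone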
# LANA-H2B inh – blocks KSHV LANA binding to histone H2A/H2B. inhibition, % (test concentration not listed). actives 0.6% (n = 320,000). cell-free LANA-H2A/H2B peptide, fluorescence polarization. AID 2629; in the data active = inhibition mostly above about 10%, no sharp cut-off; inactive = mostly below about 6.7%
# An asterisk follows results filed as active; ? = inconclusive; / = no result given; + = active, no number.
SMILES,HDAC3 inh,HTR2A ag,Fh CTSL1 inh,LANA-H2B inh
CSCCC(NS(=O)(=O)c1ccc(Cl)c(Cl)c1)C(=O)O (configuration not stated),3.9,2.7,0.7,17.3*
C#CCOc1c(Cl)cc(/C=N/NC(N)=S)cc1OCC,1.0,5.8,79.8*,-26.4
O=C(NC(Cc1ccccc1)C(=O)Oc1ccc2c(C(F)(F)F)cc(=O)oc2c1)OCc1ccccc1 (configuration not stated),3.5,3.5,-2.8,175.1*
Nc1ncnc(Nc2ccc(F)cc2)n1,/,-1.5,-2.0,/
Cc1ccc(NC(=O)C2CC(=O)n3c(nc4ccccc43)N2)cc1C (configuration not stated),0.0,4.3,5.0,16.5*
CCN(CC(=O)Nc1c(F)cccc1F)C(=O)Cc1ccc(S(=O)(=O)N2CCOCC2)s1,/,-1.0,/,/
CNC(=O)C(Sc1ccccc1)c1ccccc1 (configuration not stated),-13.6,-3.7,-3.6,-0.3
COc1ccc2c(c1)C(=O)Cc1ccccc1O2,-0.5,-1.7,3.7,17.4*
C/C(=N\NC(=O)CSc1nc(C)cc(C)n1)c1cccs1,-2.0,0.5,3.0,25.0*
CC[C@H](C)Cc1cn([C@@H](CCCN=C(NC(=O)OC(C)(C)C)NC(=O)OC(C)(C)C)C(=O)NCCCCCCCCCCC(=O)N2CCN(C(=O)OC(C)(C)C)CC2)nn1,28.2*,-10.3,10.0,-2.6
Cc1ccc(NC(=O)/C=C/c2ccc(S(=O)(=O)N3CCOCC3)cc2)cc1S(=O)(=O)N(C)C,/,13.9,/,/
Cc1c(Cl)cccc1N(CC(=O)O)S(C)(=O)=O,-2.5,-2.5,-1.0,11.0*
O=C(CN1CCOCC1)Nc1nc(-c2ccc3c(c2)CCN3S(=O)(=O)c2ccccc2)cs1,0.5,15.4*,0.6,12.8
CC(C)c1ccc(C(=O)OCC(=O)Nc2cccc(S(=O)(=O)NC3=NCCC3)c2)cc1,/,-3.8,/,/
Cc1ccc(OCCNC(=O)CCc2nc3sc4c(c3c(=O)[nH]2)CCCC4)cc1,-4.2,2.9,-1.2,34.8*
CC1(C)CN(c2ccc(Br)cc2)C(=O)[C@H]1CC(=O)Nc1ccccc1,/,1.8,/,/
COc1ccc(/C=C/C(=O)Nc2cc(C)on2)cc1,0.9,-3.6,-1.9,3.6
CN(C(=O)C(=O)c1cn(CC(=O)N2CCCC2)c2ccccc12)C1CCCCC1,15.2,8.6,-0.1,3.6
COc1ccc2[nH]c3c(c2c1)CCN1C(=O)C(CC(=O)NCc2ccc(OC)c(OC)c2)C[C@H](C(=O)N2CCCCC2)[C@@]31CCc1ccccc1 (some centres not stated),/,0.3,/,/
O=C(NCC1(c2ccccc2)CCCC1)c1ccc(Br)cc1,10.2,-0.5,-2.1,-1.6
CCOc1cc(C(=O)Nc2cc3c(cc2N2CCOCC2)n(C)c(=O)n3C)cc(OCC)c1OCC,-2.8,9.6,4.9,-2.9
COC(=O)C1=C(C)NC(=S)NC1c1ccc(-c2cccc(Cl)c2)o1 (configuration not stated),29.0*,0.8,1.7,5.8
COc1ccc(OC)c2sc(N(CCCN(C)C)C(=O)c3ccc(S(=O)(=O)N4CCc5ccccc5C4)cc3)nc12,40.9*,/,1.2,-7.8
Cc1ncsc1CCOC(=O)C12CC3CC(CC(C3)C1)C2,9.1,16.1*,-3.1,2.2
Cn1nc(C(F)(F)F)cc1-c1ccc(/C=C(\C#N)C(=O)c2ccccc2)s1,4.2,-0.8,0.0,19.7*
SMILES,HDAC3 inh,HTR2A ag,Fh CTSL1 inh,LANA-H2B inh
O=C(NCCNC(=O)c1cccs1)c1ccco1,-1.4,0.9,18.6*,2.1
Cn1c(SCc2cccc(F)c2)nnc1-c1ccccn1,5.0,-0.4,3.1,0.1
CC(=O)N1C(C(=O)O)Cc2c([nH]c3ccccc23)C1(C)C (configuration not stated),-1.1,-1.4,-0.9,-0.2
CCC(C(=O)Nc1cccc(S(=O)(=O)N(C)c2ccccc2)c1)c1ccccc1 (configuration not stated),14.1,0.5,/,9.3
CC(C)c1onc(C(=O)NCc2cccs2)c1[N+](=O)[O-],-0.1,-2.6,22.6*,4.1
Cc1ccc(-c2csc3ncn(CC(=O)NCC(c4ccco4)N4CCCC4)c(=O)c23)cc1 (configuration not stated),4.2,-2.5,/,4.5
COc1cc(/C=C2\SC(=Nc3ccc(O)cc3)NC2=O)cc(OC)c1O,4.0,-0.9,14.5,11.1*
O=C(CC1SC(N2CCCC2)=NC1=O)Nc1ccc(C(=O)Nc2ncccc2O)cc1 (configuration not stated),93.7*,2.1,3.2,2.8
COc1ccc(C(=O)n2cnc3ccccc32)cc1,33.2*,-0.9,-5.8,-0.6
Cc1cccc(NC(=O)NNC(=O)c2cc3occc3[nH]2)c1C,3.1,-1.7,0.2,-1.5
CCOC(=O)c1c(C)[nH]c(C)c1C(=O)COC(=O)c1nn(CC)c(=O)c2ccccc12,/,8.9,/,/
CC(C)C(C(=O)O)N1C(=O)/C(=C/c2cccn2C)SC1=S (configuration not stated),33.4*,-1.2,6.8,-16.4
CC(=O)Nc1cc(-c2cccc(F)c2)cn2c(-c3ccccc3)cnc12,/,-6.6,/,/
CCc1cc(-c2[nH]ncc2-c2ccc(OC)cc2)c(O)cc1O,2.4,-1.8,-2.9,-4.8
COc1ccccc1Nc1cc2cc(Br)ccc2c(=O)[nH]1,2.4,-8.0,47.4*,3.3
COc1cccc(CNC(=O)CN2C(=O)COc3ccc(S(=O)(=O)N4CCOCC4)cc32)c1,-3.9,-0.2,-3.6,-0.4
Cc1ccccc1C(=O)NC(CC(C)C)C(=O)OCc1cc(=O)n2cc(Br)ccc2n1 (configuration not stated),-0.3,3.5,27.5*,2.5
COC(=O)C1=C(C)NC(C)=C(C(=O)OC)C1c1ccc(-c2cccc([N+](=O)[O-])c2)o1,35.0*,-5.6,-2.9,1.3
CC[C@]12c3[nH]c4ccccc4c3CCN1C(=O)C(CC(=O)NCc1ccco1)C[C@@H]2C(=O)N1CCN(C(=O)C2CC2)CC1 (some centres not stated),1.4,-3.9,/,-58.7
CC1CCCC(C)N1C(=O)COC(=O)C12CC3CC(CC(Cl)(C3)C1)C2 (configuration not stated),-8.0,6.0,/,17.1*
CC(C)(C)NC(=O)C(c1ccncc1)n1c(=O)c(-c2cc3ccccc3[nH]2)nc2ccccc21 (configuration not stated),/,2.0,/,/
C=CCSc1nnc(NC(=O)Cn2cnc3c2c(=O)n(C)c(=O)n3C)s1,-1.0,-2.0,-1.0,77.6*

# Compound activity deposited in PubChem BioAssay by several laboratories.
